# Sampled rows, rich in hits. Any-hit rate of the full collection: about 2.4%.
# POLI inh = DNA polymerase iota (human) inhibition | Pol iota fluorescent replication assay, 10 min | AID 588590 | Q9UNA4 | actives 1% (n = 390,000) | Potency, µM (doses to about 115 µM), without a hit: at the highest dose activity, negative = inhibition, most hits filed as inhibitors
#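 Fluorescent replication assay read twice, at 0 min and 10 min after adding 50 nM (final) substrate. Enzyme (10 nM) and compounds were first incubated 15 min at room temperature; enzyme-free buffer wells were negative controls.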
# Pol eta inh-1 = inhibitors of human DNA polymerase eta. Q9Y253. recombinant Pol eta, fluorescent DNA replication assay. Potency, µM (top dose mostly 114 µM), for the others: top-dose activity change, negative = inhibition, hits mostly inhibitors. actives 1.2% (n = 390,000). AID 588591; further: on the % scale 0 is the no-effect control and ±100 the full control effect
#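 Pol eta (10 nM) was preincubated with compounds for 15 min at room temperature, after which fluorescent replication substrate (50 nM final) was added to start the reaction. Fluorescence was read kinetically at 0 and 10 min.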
# POLB inh = DNA polymerase beta (human) inhibition; Potency, µM (series often up to 114 µM), without a hit: top-dose activity change, negative = inhibition, most hits filed as inhibitors; AID 485314; actives 1.3% (n = 340,000); Pol beta primer extension/strand displacement, fluorescence kinetic; P06746; further: on the % scale 0 is the no-effect control and ±100 the full control effect
#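 Curves were derived by four-parameter Hill fits of normalized qHTS data. The kinetic fluorescent primer-extension read was taken at 0 and 10 min after 50 nM substrate, following a 15 min room-temperature preincubation of 10 nM enzyme with compounds.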
# FEN1 inh-1 = blocks human flap endonuclease 1. P39748. Recombinant FEN1 flap cleavage, fluorescence, 15 min. Potency, µM (highest dose often 114 µM), for inactives: at the highest dose activity change, negative = inhibition, hits mostly inhibitors. actives 0.35% (n = 390,000); further: on the % scale 0 is the no-effect control and ±100 the full control effect; nearly all actives have a fitted effect of over 65% in size
#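 Quantitative HTS format: each compound was titrated, incubated with 10 nM nuclease for 15 min at room temperature, then challenged with flap substrate at 50 nM final. Signal change over 15 min gave concentration–effect curves.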
# TDP1 block = inhibitors of human tyrosyl-DNA phosphodiesterase TDP1; Q9NUW8; recombinant TDP1, AlphaScreen DNA substrate cleavage; Potency, µM (highest dose often 130 µM), without a hit: at the top dose activity change, negative = inhibition, actives largely listed as inhibitors; actives 0.28% (n = 350,000); further: on the % scale 0 is the no-effect control and ±100 the full control effect; nearly all actives have a fitted effect of over 40% in size
#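 E. coli-derived human Tdp1, 1 nM final. Cpd preinc 15 min RT; substrate 15 nM final, 5 min RT; AS bead mix 10 ug/ml final, 10 min RT. Signal loss = tyrosine-FITC cleavage. No-enzyme wells = max signal.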
# Pol kappa inh-1 = DNA polymerase kappa (human) inhibition; purified Pol kappa, fluorescent DNA synthesis assay, 10 min; Q9UBT6; actives 0.53% (n = 400,000); Potency, µM (highest dose often 107 µM), for the others: at the highest dose activity, negative = inhibition, most hits filed as inhibitors; further: on the % scale 0 is the no-effect control and ±100 the full control effect
# Target sequence (Q9UBT6 whole entry, looked up): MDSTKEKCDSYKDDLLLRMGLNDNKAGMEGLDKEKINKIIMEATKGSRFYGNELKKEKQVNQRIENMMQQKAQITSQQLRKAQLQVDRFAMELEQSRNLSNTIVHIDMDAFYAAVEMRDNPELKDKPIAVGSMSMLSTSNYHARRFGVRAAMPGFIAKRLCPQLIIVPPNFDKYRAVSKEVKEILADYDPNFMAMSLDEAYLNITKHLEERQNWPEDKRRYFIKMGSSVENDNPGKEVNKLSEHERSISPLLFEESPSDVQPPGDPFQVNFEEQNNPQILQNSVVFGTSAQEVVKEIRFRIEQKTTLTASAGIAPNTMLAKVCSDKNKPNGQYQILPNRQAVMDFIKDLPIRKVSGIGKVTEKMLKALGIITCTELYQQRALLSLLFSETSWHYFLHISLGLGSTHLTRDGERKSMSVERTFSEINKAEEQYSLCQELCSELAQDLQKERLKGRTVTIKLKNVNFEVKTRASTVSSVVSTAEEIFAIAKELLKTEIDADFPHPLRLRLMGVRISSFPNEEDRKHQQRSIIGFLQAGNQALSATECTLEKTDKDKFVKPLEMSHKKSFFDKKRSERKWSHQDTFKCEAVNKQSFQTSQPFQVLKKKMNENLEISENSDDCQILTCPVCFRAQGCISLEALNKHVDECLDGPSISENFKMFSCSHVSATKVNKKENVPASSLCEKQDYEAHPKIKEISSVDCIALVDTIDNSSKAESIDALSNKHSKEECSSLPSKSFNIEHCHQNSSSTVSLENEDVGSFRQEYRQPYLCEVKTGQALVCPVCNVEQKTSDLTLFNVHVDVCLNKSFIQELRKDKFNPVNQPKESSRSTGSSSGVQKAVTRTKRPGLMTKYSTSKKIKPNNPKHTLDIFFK
#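 50 nM final substrate added after 15 min RT preincubation of 10 nM Pol kappa with compound; fluorescence read at 0 and 10 min.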
# PGK validate = validation of Trypanosoma brucei phosphoglycerate kinase inhibitors. shares compounds with Pol kappa inh-1. TbPGK coupled GAPDH assay, Kinase-Glo luminescence. Potency, µM (doses to about 57.5 µM), for inactives: top-dose activity change, negative = inhibition, usual class: inhibitors. actives 79% (n = 500); further: on the % scale 0 is the no-effect control and ±100 the full control effect; nearly all actives have a fitted effect of over 65% in size
# Pol iota confirm = Inhibitors of human DNA polymerase iota, confirmation. shares compounds with Pol kappa inh-1. Pol iota primer extension, TAMRA/BHQ fluorescence. Potency, µM, most hits filed as inhibitors. actives 77% (n = 1,500). AID 720496
# Pol kappa inh-2 = Pol kappa (human) inhibition, cherry-pick confirmation; shares compounds with Pol eta inh-1; Potency, µM, most hits filed as inhibitors; purified Pol-kappa, fluorescent strand-displacement substrate; actives 76% (n = 920)
# Pol eta inh-2 = confirmation of human DNA polymerase eta inhibitors. actives 64% (n = 2,600). Pol eta primer extension, TAMRA/BHQ fluorescence, 10 min. Potency, µM, usual class: inhibitors. shares compounds with Pol eta inh-1. AID 720502
# FEN1 inh-2 = FEN1 inhibition, cherry-pick retest; shares compounds with FEN1 inh-1; FEN1 flap cleavage, TAMRA/BHQ2 fluorogenic DNA substrate; Potency, µM, most hits filed as inhibitors; actives 79% (n = 880); further: nearly all actives have a fitted effect of over 60% in size
# * hit, by the source's call; ? = inconclusive; / = no result given; [ ] = another dose, or the depositor's remark. The call rests on the fitted dose curve; in most records, active means well fitted curve in the direction sought with a large enough effect; inconclusive means small, poorly fitted or top-dose-only effect, or another doubt; inactive means no such curve, though single readings can be large; an effect the other way counts as inactive or inconclusive. Potency means the concentration at half of the fitted maximal effect.
SMILES,POLI inh,Pol eta inh-1,POLB inh,FEN1 inh-1,TDP1 block,Pol kappa inh-1,Pol iota confirm,Pol eta inh-2,FEN1 inh-2,others
Cc1ccc2c(c1)CCC2=O,?,/,/,?,/,-56%,/,/,/,
O=C(O)c1[nH]c2ccccc2c1C(c1ccccc1)c1c(C(=O)O)[nH]c2ccccc12,-24%,-16%,?,-4%,/,-36%,/,/,/,
Cn1c(N)c(C(=O)COC(=O)c2cc(-c3ccco3)nc3ccccc23)c(=O)n(C)c1=O,7.1µM*,7.9µM*,16µM*,40µM*,-5%,?,24*,19*,67*,
COc1ccc(/C=N/Nc2nc(-c3cccnc3)nc3ccccc23)cc1OC,8%,-11%,?,?,7%,-27%,/,/,/,
COc1ccc(CCNC(=O)c2nnn(CC(=O)Nc3ccccc3)c2N)cc1OC,?,5%,?,?,-6%,-12%,/,/,/,
CCN1/C(=C/c2ccc3cc(C)ccc3[n+]2CC)Sc2ccc3sccc3c21,4%,?,/,?,/,-13%,/,/,/,
Cc1ccc(-n2c(-c3cc(-c4ccco4)[nH]n3)n[nH]c2=S)c(Br)c1,135%,-11%,-10%,-1%,6%,-7%,/,/,/,
CCc1ccc(C(=O)c2cn(CC(=O)Nc3cccc(OC)c3)c3ccc(OC)cc3c2=O)cc1,13µM*,40µM*,8.9µM*,40µM*,/,89µM*,8.4*,?,67*,
O=C1CC(=O)N(Cc2ccco2)C(=O)N1,3.2µM*,3.5µM*,8.9µM*,28µM*,10µM*,8.9µM*,3.4*,5.4*,24*,PGK validate=0.92µM*
O=C1CCCC(O)=C1N=Nc1ccc(C(=O)O)cc1,6.3µM*,3.2µM*,2.8µM*,45µM*,2.2µM*,20µM*,6*,4.8*,?,PGK validate=9.2µM*
N=C(N)N,/,/,/,/,8%[56.1 µM],-8%[60.1 µM],/,/,/,
CC[C@H]1[C@@H]2C=C[C@@H]3[C@H]4C/C=C\C(=O)NCCC[C@@H]5NC(=O)C(=C5O)C(=O)CC[C@@H]4C[C@@H]3[C@H]2C[C@H]1C,/,/,/,/,17%,0%[19.4 µM],/,/,/,
O=C(O)c1cc(O)c2c(c1)[C@@H]([C@H]1c3cc(C(=O)O)cc(O)c3C(=O)c3c(O[C@@H]4O[C@H](CO)[C@@H](O)[C@H](O)[C@H]4O)cccc31)c1cccc(OC3O[C@H](CO)[C@@H](O)[C@H](O)[C@H]3O)c1C2=O (stereo not given in full),-107%,-100%,/,?,/,-97%,3*,6*,30*,PGK validate=2.6µM*;Pol kappa inh-2=2.7*
CC(C(=O)O)N1C(=O)/C(=C/C=C/c2ccco2)SC1=S (stereo not given),0.79µM*,0.79µM*,1.3µM*,7.9µM*,?,1.3µM*,1.9*,1.3*,15*,PGK validate=2.9µM*
CN(C)S(=O)(=O)c1cccc(NC(=S)N/N=C/c2ccc(O)c(O)c2O)c1,?,?,-11%,20µM*,/,?,13*,19*,8.5*,
O=C(COC(=O)c1ccccc1)Nc1ncc([N+](=O)[O-])s1,2.2µM*,0.79µM*,/,45µM*,/,22µM*,2.7*,1.7*,67*,PGK validate=3.3µM*;Pol kappa inh-2=0.75*
C=CCNC(=O)c1cnn2c1NC(=C)C=C2C,25%,/,/,5%,/,-9%,/,/,/,
CCOc1ccc(NC(=O)c2cnn(-c3ccc(C)c(Cl)c3)c2C2CCNCC2)cc1,2%,-1%,32%,-16%,-1%,3%,/,/,/,
Cc1ccc(-c2nnc3c4ccccc4c(C)nn23)cc1NC(=O)CN1CCOCC1,/,/,-3%,/,1%,/,/,/,/,
O=c1c(=O)n(O)c2ccccc2n1O,-26%,-6%,9%,0.79µM*,-3%,1%,?,/,1.3*,
O=C1/C(=C/C=C/c2ccco2)SC(=S)N1NS(=O)(=O)c1ccccc1,1.8µM*,1.1µM*,?,4µM*,/,4.5µM*,2.7*,1.7*,17*,PGK validate=4.1µM*
COc1ccc(/C=C2\C(=O)NC(=S)N2C(=O)c2ccc(C)cc2)cc1,18µM*,16µM*,20µM*,?,?,?,?,?,76*,
COc1cccc(NC(=O)Cn2cc(C(=O)c3ccc(C)cc3)c(=O)c3cc(OC)ccc32)c1,?,79µM*,20µM*,79µM*,?,2%,47*,/,?,
COCCn1c(SC(C)C(=O)NCC2CCCO2)nc2sc3c(c2c1=O)CCC3 (stereo not given),?,?,/,1%,/,-2%,/,?,/,
Nc1nc(Sc2ccc([N+](=O)[O-])c3nonc23)c2[nH]cnc2n1,3.2µM*,?,/,20µM*,/,18µM*,21*,30*,43*,PGK validate=18µM*;Pol kappa inh-2=15*
N#CC(C#N)=C(N)/C(C#N)=C/c1cc(O)c(O)c(O)c1,?,?,/,8.9µM*,/,0.79µM*,47*,/,19*,
Cc1ccc2c(c1)ncc[n+]2CC(=O)c1ccc(Cl)cc1Cl,-25%,/,/,-20%,/,-8%,/,/,/,
CC(C)C(NC(=O)c1ccco1)C(=O)OCC(=O)NCCc1ccccc1 (stereo not given),21%,3%,/,17%,1%,-7%,/,/,/,
CC1(C)CC(N=c2cc(-c3ccccc3)oc3ccc(Cl)cc23)CC(C)(C)N1,?,?,4µM*,28µM*,2%,?,19*,/,19*,

# Assay outcomes as filed in PubChem BioAssay.
